Compounds with a hit are over-represented: about 3.4% of the library has one in this group of screens.
Mito fusion act – blocks mitochondrial division or promotes mitochondrial fusion. S. cerevisiae fusion-defective mutant growth rescue, CellTiterGlo 48 h. Potency, µM (doses to about 46.1 µM), for inactives: at the highest dose growth rescue (activation), actives largely listed as activators. 320,000 tested, 0.23% active. AID 485298; further: % of control where 0% means no effect; nearly all actives have a fitted effect of over 45% in size
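Compounds are tested for their ability to restore growth of mitochondrial fusion-defective yeast strains at non-permissive 37C in YPEG medium over 48 hours. Viability is quantified by luciferase luminescence.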
GLS inhibitor – glutaminase GLS (human) inhibition. 410,000 tested, 0.21% active. Potency, µM (top dose mostly 45.5 µM), for inactives: at the highest dose activity change, negative = inhibition, actives largely listed as inhibitors. O94925. GLS enzymatic activity, qHTS titration; further: on the % scale 0 is the no-effect control and ±100 the full control effect
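Glutamate formation by hKGA was monitored fluorometrically using coupled glutamate oxidase, HRP and Amplex Red. Substrate was added as 1 mM L-glutamine solution; incubation was 30 min at RT after an initial read.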
PLK1 PBD inh – inhibitors of human PLK1 polo-box domain binding; Plk1 PBD binding of FITC phosphopeptide, fluorescence polarization; 360,000 tested, 2.8% active; Potency, µM, without a hit: max response, negative = inhibition, hits mostly inhibitors; AID 720504; further: series mostly up to about 57 µM; on the % scale 0 is the no-effect control and ±100 the full control effect; nearly all actives have a fitted effect of over 65% in size
VDR inh – blocks the human vitamin D receptor; AID 504847; P11473; VDR-SRC2-3 peptide fluorescence polarization, 2 h; Potency, µM, for the others: max response, negative = inhibition, hits mostly inhibitors; 400,000 tested, 0.93% active; further: on the % scale 0 is the no-effect control and ±100 the full control effect
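Fluorescence polarization assay measuring small-molecule disruption of VDR binding to the coregulator peptide SRC2-3. Compounds were pin-transferred (23 nl) into the reagent mix and incubated 2 h at room temperature before reading.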
PKM2 act – activators of human pyruvate kinase M2. Potency, µM (titrated, usually from 57.5 µM), for inactives: at the top dose activation, most hits filed as activators. AID 1631. 260,000 tested, 0.34% active. purified PKM2, Kinase-Glo ATP luminescence, activation; response scale: 0% is enzyme alone, no compound; further: on the % scale 0 is the no-effect control and ±100 the full control effect; nearly all actives have a fitted effect of over 55% in size
Target sequence (P14618 whole entry, looked up): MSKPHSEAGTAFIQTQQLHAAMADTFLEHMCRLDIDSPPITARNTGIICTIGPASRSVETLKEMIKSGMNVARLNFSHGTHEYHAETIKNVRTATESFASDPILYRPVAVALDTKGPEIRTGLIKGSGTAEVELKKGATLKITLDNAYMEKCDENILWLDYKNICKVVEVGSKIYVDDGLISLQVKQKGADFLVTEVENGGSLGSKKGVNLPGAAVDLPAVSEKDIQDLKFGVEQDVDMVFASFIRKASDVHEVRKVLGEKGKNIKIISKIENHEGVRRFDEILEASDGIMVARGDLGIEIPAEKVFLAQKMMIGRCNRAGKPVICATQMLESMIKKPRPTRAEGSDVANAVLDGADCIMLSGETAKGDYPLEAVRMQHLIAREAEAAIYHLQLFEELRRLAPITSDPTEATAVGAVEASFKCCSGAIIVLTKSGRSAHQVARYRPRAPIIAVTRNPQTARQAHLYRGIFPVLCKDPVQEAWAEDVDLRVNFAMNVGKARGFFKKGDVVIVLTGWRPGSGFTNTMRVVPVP
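Kinase-Glo luminescence reports ATP generated from ADP (0.1 mM) and PEP (0.5 mM) by purified hPK-M2 after 1 h at room temperature, pH 7.2 imidazole buffer; intermediate enzyme activity allows detecting inhibitors and activators.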
GCN5L2 inh – blocks human GCN5L2 histone acetyltransferase. AID 504327. GCN5L2 HAT assay, ThioGlo1 CoA-SH fluorescence. 390,000 tested, 0.21% active. Potency, µM (series often up to 58.9 µM), inactives show top-dose activity change, negative = inhibition, hits mostly inhibitors; further: on the % scale 0 is the no-effect control and ±100 the full control effect
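GCN5L2 (20 nM) in 50mM HEPES pH 7.5, 0.1mM EDTA, 0.01% Tween-20 preincubated 15 min with compounds at room temperature. Reaction started with H3(1-25) 75uM, acetyl-CoA 70uM, ThioGlo1 50uM; CoA-thiol fluorescence (Ex340/Em540) read at 0 and 20 min.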
* marks the source's active call; other numbers are inactive results; ? = inconclusive; nt = no result given; ! = not confirmed by another sample; [ ] = remark or other dose. The call rests on the fitted dose curve; in most records, active means well fitted curve in the direction sought with a large enough effect; inconclusive means small, poorly fitted or top-dose-only effect, or another doubt; inactive means no such curve, though single readings can be large; an effect the other way counts as inactive or inconclusive. Potency means the concentration at half of the fitted maximal effect.

SMILES	Mito fusion act	GLS inhibitor	PLK1 PBD inh	VDR inh	PKM2 act	GCN5L2 inh
O=c1c2ccccc2sn1-c1ccc(F)cc1	-40%	10µM*	3µM*	16µM*	nt	2µM*
CCCc1nc2ccc(Br)cn2c1Cc1cccc(Cl)c1	nt	-4%	-6%	nt	nt	nt
O=c1[nH]c(=S)[nH]c(-c2ccccc2)c1Cc1c(O)ccc2ccccc12	?	nt	nt	22µM*	nt	?
O=C(Nc1ccccc1C(F)(F)F)c1c(F)cccc1Cl	-2%	13%	30µM*	-17%	0%	-5%
CCOc1ccc(-c2cc(NC(=O)c3c(F)cccc3F)c(C(=O)O)s2)cc1	-30%	6%	34µM*	?	nt	-15%
O=C(/C=C/c1ccccc1Cl)Nc1ccncc1	1%	2%	-3%	4%	-4%	5%
CCSc1n[nH]c(=S)s1	2%	1%	-9%	0%	-37%	32µM*
O=C(Nc1nc(=O)c2ccccc2s1)c1ccc(F)cc1	0%	0%	-2%	71µM*	18%	-3%
CCCCCCc1cc2cc(-c3cn4c(n3)sc3cc(OC)ccc34)c(=O)oc2cc1O	nt	4%	nt	21%	nt	3%
COc1ccc(CNC(=O)CCNC(=O)N2CCn3c2nc2ccccc23)cc1	-2%	19%	24µM*	-20%	0%	-5%
COc1ccc2ccccc2c1C1CC(=O)N2CN(Cc3ccco3)CSC2=C1C#N (stereo not drawn)	-3%	-1%	19µM*	?	-2%	?
Cc1cccc(C)c1-n1cccc1/C=C1/C(=N)N2C(=NC1=O)SN=C2S(C)(=O)=O	-1%	-5%	21µM*	?	1%	?
O=C(C=Cc1ccccc1Cl)c1ccccc1	nt	-1%	-16%	35µM*	nt	nt
CCCCn1c(N)c(N(CCC(C)C)C(=O)C2CC(=O)N(c3ccc4c(c3)OCCO4)C2)c(=O)[nH]c1=O (stereo not drawn)	-4%	-6%	12µM*	19%	-11%	-1%
CSCC[C@H](NC(=O)[C@@H]1CCCN1C(=O)CNC(=O)[C@H](CCCCN)NC(=O)[C@H](Cc1cnc[nH]1)NC(=O)[C@H](CO)NC(=O)[C@H](CC(C)C)NC(=O)[C@H](CCCN=C(N)N)NC(=O)[C@@H]1CCCN1C(=O)[C@H](CCCN=C(N)N)NC(=O)[C@@H]1CCC(=O)N1)C(=O)N1CCC[C@H]1C(=O)N[C@@H](Cc1ccccc1)C(=O)O	nt	nt	nt	12%	nt	6%
Cc1ccccc1NC1=NC(C)(C)N=C(N)N1	-1%	11%	-6%	-4%	-4%	-12%
CCNc1ncc2nc(CCc3ccccc3)c(=O)n(C[C@H]3CCCO3)c2n1	nt	nt	nt	1%	nt	-18%
Cc1nc2sccn2c(=O)c1CCN1CCC(=C(c2ccccc2)c2ccc(F)cc2)CC1	18µM*!	nt	nt	-9%	4%	-6%
O=C(CCCCCN1C(=O)CCC1=O)Nc1ccc2c(c1)OCO2	3%	5%	24µM*	-16%	1%	-15%
CCCCCNC(=O)C(c1cc2ccccc2o1)n1c(=O)c(-c2ccco2)nc2ccccc21 (stereo not drawn)	nt	nt	7.5µM*	nt	nt	nt
C=CCOc1ccc(/C=C2\SC(N)=NC2=O)cc1OC	16%	-8%	9%	6%	nt	2%
Cc1ccnc(NC(=O)/C=C/c2ccccc2[N+](=O)[O-])c1	1%	nt	nt	nt	-7%	0%
CC(=O)Oc1ccc2c(c1)CCC1C2CC[C@]2(C)C(OC(C)=O)CCC12 (stereo partly drawn)	nt	nt	nt	-7%	nt	-15%
COCCNC(=O)CSc1c2c(nc3ccc(Cl)cc13)CCCC2	18µM*	1%	-10%	?	1%	-4%
N#Cc1cc(S(=O)(=O)N2CCOCC2)ccc1N1CCOCC1	3%	3%	-12%	30%	-9%	-9%
COc1ccc(/C=C/c2nnc(NC(=O)CSc3ccc(C)cc3)s2)cc1	-5%	0%	-5%	-12%	2%	-3%

From PubChem
